USP1-UAF1 inh – Inhibitors of USP1/UAF1: Primary Screen. Potency, µM (doses to about 57.1 µM), without a hit: at the top dose activity change, negative = inhibition, usual class: inhibitors. hit rate 0.23% among 390,000. recombinant USP1/UAF1, Ub-Rhodamine cleavage fluorescence. AID 743255, 2014. Ubiquitin carboxyl-terminal hydrolase 1 (Homo sapiens), O94782; note: % is set by controls: 0 for no effect and ±100 for the full control effect; nearly all actives have a fitted effect of over 60% in size
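USP1/UAF1 complex at 1 nM was preincubated with compound for 15 min at room temperature, then Ub-Rho substrate (150nM final) was added. Fluorescence (480/540 nm) was read kinetically, 6 reads every 60 seconds.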
EPAC2 antagonist – qHTS for Antagonist of cAMP-regulated guanine nucleotide exchange factor 2 (EPAC2): primary screen; Rap guanine nucleotide exchange factor 4 (Homo sapiens), Q8WZA2; EPAC2 GEF exchange of Rap1B-BODIPY-GDP, fluorescence; Potency, µM (highest dose often 114 µM), without a hit: top-dose activity, negative = inhibition, actives largely listed as inhibitors; hit rate 0.18% among 360,000; note: % is set by controls: 0 for no effect and ±100 for the full control effect; nearly all actives have a fitted effect of over 45% in size
Target sequence (Q8WZA2 whole entry, looked up): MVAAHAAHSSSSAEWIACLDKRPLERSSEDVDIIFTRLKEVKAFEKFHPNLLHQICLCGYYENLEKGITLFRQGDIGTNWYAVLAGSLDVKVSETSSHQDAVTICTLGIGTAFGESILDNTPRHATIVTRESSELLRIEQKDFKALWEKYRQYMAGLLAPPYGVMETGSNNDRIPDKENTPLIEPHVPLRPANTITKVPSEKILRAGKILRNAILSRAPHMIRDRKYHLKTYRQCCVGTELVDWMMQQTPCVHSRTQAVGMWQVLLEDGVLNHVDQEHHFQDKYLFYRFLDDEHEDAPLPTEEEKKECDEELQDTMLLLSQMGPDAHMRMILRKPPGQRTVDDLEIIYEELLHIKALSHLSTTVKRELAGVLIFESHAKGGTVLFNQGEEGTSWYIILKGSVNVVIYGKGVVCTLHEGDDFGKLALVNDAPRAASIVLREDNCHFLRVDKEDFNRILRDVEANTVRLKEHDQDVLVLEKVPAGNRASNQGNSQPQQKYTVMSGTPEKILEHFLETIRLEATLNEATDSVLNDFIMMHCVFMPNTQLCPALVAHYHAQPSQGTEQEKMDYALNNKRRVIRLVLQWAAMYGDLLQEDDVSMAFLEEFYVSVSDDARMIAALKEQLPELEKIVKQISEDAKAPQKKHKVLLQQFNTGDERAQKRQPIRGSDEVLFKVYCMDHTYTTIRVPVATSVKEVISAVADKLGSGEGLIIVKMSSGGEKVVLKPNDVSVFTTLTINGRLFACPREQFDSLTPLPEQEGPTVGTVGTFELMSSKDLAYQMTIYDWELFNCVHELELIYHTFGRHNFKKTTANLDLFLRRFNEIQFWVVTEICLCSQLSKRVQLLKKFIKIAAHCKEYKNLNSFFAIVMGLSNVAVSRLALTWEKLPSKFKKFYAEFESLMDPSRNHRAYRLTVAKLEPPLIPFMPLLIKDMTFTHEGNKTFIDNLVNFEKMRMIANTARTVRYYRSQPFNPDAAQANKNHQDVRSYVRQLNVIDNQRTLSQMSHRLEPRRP
EPAC1 antagonist – qHTS for Antagonist of cAMP-regulated guanine nucleotide exchange factor 3 (EPAC1): primary screen. Rap guanine nucleotide exchange factor 3 (Homo sapiens), O95398. EPAC1 GEF assay, Rap1b-BODIPY-GDP exchange fluorescence. Potency, µM (doses to about 115 µM), inactives show top-dose activity change, negative = inhibition, actives largely listed as inhibitors. hit rate 0.14% among 360,000;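 note: plate controls were vehicle for no effect and positive control for full effect; nearly all actives have a fitted effect of over 50% in size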
EPAC1 agonist – qHTS for Agonist of cAMP-regulated guanine nucleotide exchange factor 3 (EPAC1): primary screen; Rap guanine nucleotide exchange factor 3 (Homo sapiens), O95398; EPAC1 agonist qHTS, biochemical assay; response scale: 100% = response to 6.5 mM cAMP; Potency, µM (titrated, usually from 154 µM), for inactives: at the top dose activation, actives largely listed as activators; hit rate 0.073% among 360,000; note: nearly all actives have a fitted effect of over 60% in size
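Fluorescent GDP-exchange assay: 100 nM EPAC1 with 250 nM Rap1B preloaded with BODIPY-GDP and 50 uM GDP; compounds tested as concentration series, 5 min at room temperature, then read every 5 min for 30 min (ex 480/em 540 nm); normalized to 6.5 mM cAMP.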
EPAC2 ag – qHTS for Agonist of cAMP-regulated guanine nucleotide exchange factor 4 (EPAC2): primary screen; Potency, µM (doses to about 154 µM), without a hit: at the top dose activation, most hits filed as activators; hit rate 0.079% among 360,000; AID 720711, 2013; EPAC2 activation, biochemical qHTS; response scale: 100% = 6.5 mM cAMP response; note: nearly all actives have a fitted effect of over 50% in size
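Each well held 100 nM EPAC2, 250 nM RAP1B-BODIPY-GDP and 50 uM GDP. Fluorescence, read at 5-min intervals to 30 min, was referenced to a 6.5 mM cAMP positive control.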
The depositor's hits bear a star; ? = inconclusive; / = no result shown. Only some compounds are listed: those with a hit (about 0.49% of all), similar ones and a draw of the others. Calls come from the whole dose curve; as a rule, active = well fitted curve in the direction sought with a large enough effect; inconclusive = small, poorly fitted or top-dose-only effect, or another doubt; inactive = no such curve, though single readings can be large; an effect the other way counts as inactive or inconclusive. Potency is the fitted concentration of half-maximal effect.

SMILES	USP1-UAF1 inh	EPAC2 antagonist	EPAC1 antagonist	EPAC1 agonist	EPAC2 ag
CNS(=O)(=O)c1ccc2ccccc2c1	-21.0%	-5.5%	-3.4%	12.0%	4.2%
COc1cc(C2C(C(=O)Nc3ccccc3)=C(C)Nc3nnnn32)cc(OC)c1OC (stereo not drawn)	-3.4%	/	/	/	/
CCOC(=O)C1CCCCN1Cc1cccc(OCc2ccccc2)c1 (stereo not drawn)	-24.0%	-10.8%	-0.9%	0.7%	13.0%
COC(=O)c1[nH]c2cc(C)ccc2c1NC(=O)CN1CCCc2ccccc21	-23.2%	0.0%	4.8%	-10.6%	7.94µM*
CCc1ccc(CNc2ccc3c(c2)ncn3CC)cc1	-21.0%	-12.1%	?	-6.0%	3.5%
CN1C2CCC1/C(=C/c1cccn1C)C(=O)/C2=C\c1cccn1C	28.2µM*	49.3%	49.4%	?	?
CN=c1scc(C)n1/N=C/c1ccc(O)c(O)c1O	-8.2%	-7.3%	50.1µM*	-0.1%	12.8%
O=C(NCc1ccco1)c1cccc2c1C(=O)c1ccc(N3CCC(Cc4ccccc4)CC3)cc1S2(=O)=O	28.2µM*	17.6%	27.5%	2.3%	-35.0%
CCC(COC)Oc1cc(NCc2ccccc2)c2ncn(C(C)C)c2c1 (stereo not drawn)	12.6µM*	7.8%	?	-20.1%	8.5%
Cc1ccc(-c2c(C(=O)N3CCN(c4cccc(C)c4C)CC3)oc(=O)c3ccccc23)cc1	-22.1%	/	/	/	/
COc1ccc(-c2nc(-c3ccccn3)ncc2S(C)(=O)=O)cc1	-3.4%	2.9%	-8.5%	3.5%	-0.6%
Oc1ccc(NCc2ccc(OCc3ccccc3Cl)cc2)cc1	31.6µM*	/	/	/	/
CN1/C(=C\C=C2/SC(=S)NC2=O)C(C)(C)c2ccccc21	25.1µM*	97.6%	48.9%	63.1µM*	63.1µM*
CCCc1nc2c(=O)n(C)c(=O)nc-2n(C)n1	0.1µM*	?	?	2.0%	23.6%
OC[C@@H]1[C@@H](c2ccc(F)cc2)C(c2ccccc2)=NN1c1ccccc1	-32.5%	?	-5.2%	-6.3%	18.5%
CC(C)CCn1c(=O)c2sccc2n2c(CCCC(=O)Nc3ccc(F)c(Cl)c3)nnc12	-18.4%	/	/	/	/
CCOc1ccc(N=C2NC(=O)S/C2=C\c2ccc(N(C)C)cc2)cc1	28.2µM*	60.7%	-7.2%	-8.6%	?
CCOC(=O)C1(C)C=C(Nc2ccc(C)cc2)C(=O)N1c1ccccc1 (stereo not drawn)	-28.3%	/	/	/	/
CN(C1=C(NC(=O)c2ccccc2)C(=O)c2ccccc2C1=O)C1CCS(=O)(=O)C1 (stereo not drawn)	10µM*	-23.3%	-17.0%	-29.6%	-8.6%
COc1cc(/C=C/C(=O)NC(=O)c2ccccc2O)ccc1O	-22.4%	-3.1%	1.7%	13.2%	8.8%
CCOCCCNc1nc2c(C)cccn2c(=O)c1/C=C1\SC(=S)N(CC(C)C)C1=O	?	-2.4%	1.5%	8.5%	112µM*
CN=Cc1nc(-c2ccccc2)oc1O	-4.1%	2.9%	-0.5%	16.4%	5.4%
Cc1ccc(C(=O)N2CCc3cc(CNC(=O)COc4ccccc4)ccc32)cc1	2.9%	/	/	/	/
O=C(NCc1ccc(F)cc1)c1cnc(N2CCCCC2)c2ccccc12	-12.4%	/	/	/	/
COc1cc(-c2ccc(Nc3ccccc3C(=O)O)c(OC)c2)ccc1Nc1ccccc1C(=O)O	?	-7.9%	79.4µM*	-8.7%	-3.9%
SMILES	USP1-UAF1 inh	EPAC2 antagonist	EPAC1 antagonist	EPAC1 agonist	EPAC2 ag
COc1ccc(NC(=O)[C@@H]2[C@@H]3C(=O)N(C4CCCCC4)C(=O)[C@@H]3C3c4ccccc4C=CN32)cc1 (stereo partly drawn)	31.6µM*	-5.1%	-1.2%	3.3%	-8.0%
Oc1sc(C=Nc2ccc(F)cc2)c2ccccc12	31.6µM*	19.8%	1.0%	9.7%	4.8%
CC(=O)Nc1cccc(C(=O)/C=C/c2ccc(Br)cc2)c1	-15.2%	-8.4%	-19.5%	13.6%	14.5%
COc1ccc(NC(=O)Cn2c(=O)n(-c3cc(C)cc(C)c3)c(=O)c3oc4ccccc4c32)cc1OC	6.6%	/	/	/	/
O=c1oc(Nc2ccccc2Cl)nc2ccccc12	-20.8%	8.2%	-5.2%	-5.4%	-0.1%
O=c1cc(-c2ccccc2Cl)oc2cccc(O)c12	-24.2%	14.4%	5.6%	-10.3%	-6.6%
CC(=O)C1=C(c2cccc([N+](=O)[O-])c2)N(C(C)=O)n2c(C)nnc2S1	14.1µM*	23.1%	9.8%	8.5%	3.4%
O=C(O)CCCCCN1C(=O)/C(=C/c2cn(-c3ccccc3)nc2-c2cccs2)SC1=S	?	65.9%	50.0%	89.1µM*	23.8%
CCOC(=O)N1CCc2c(sc3c2c(=O)n(CCc2ccccc2)c(=O)n3CC(=O)Nc2ccccc2C)C1	-21.3%	/	/	/	/
Cc1ccc(-c2cn3c(n2)sc2cc(C(=O)NC4CCCc5ccccc54)ccc23)cc1 (stereo not drawn)	-4.6%	/	/	/	/
O=C1C(Cl)=C(NCCN2CCCCC2)C(=O)c2ccccc21	17.8µM*	13.2%	-4.9%	5.4%	12.5%
CC(CNC(=O)c1csc2c1CCCCC2)c1ccccc1 (stereo not drawn)	-9.9%	/	/	/	/
COc1ccc(S(=O)(=O)Nc2cc(SCC(=O)O)c(O)c3ccccc23)cc1	31.6µM*	3.2%	79.4µM*	18.7%	5.2%
CCOc1ccc(NC(=O)/C(C#N)=C\c2ccc(N3CCCC3)c(C)c2)cc1	22.4µM*	32.4%	-0.4%	20.7%	13.1%
O=C(COc1ccccc1-c1nc(-c2ccccc2)no1)Nc1ccccc1[N+](=O)[O-]	-13.2%	/	/	/	/
COC(=O)c1ccccc1C(=O)c1cccc2ccccc12	-11.1%	44.7µM*	-17.3%	6.7%	14.0%
CCN1CCc2c(sc(NC(=O)Nc3ccc(Cl)c(Cl)c3)c2C(N)=O)C1	?	?	?	100µM*	100µM*
CCN1CCC(N(Cc2ccc(F)cc2)C(=O)Nc2cccc(C(F)(F)F)c2)CC1	-0.4%	/	/	/	/
COc1cc(OC)c(OC)cc1/C=C1\Oc2cc(OCC(=O)N3Cc4ccccc4C[C@H]3C(=O)O)ccc2C1=O	14.1µM*	-3.4%	-27.5%	5.5%	17.0%
C=CCOc1ccc(/C=C2\SC(=S)N(NS(=O)(=O)c3ccc(C)cc3)C2=O)cc1	?	-25.9%	50.1µM*	-4.5%	-7.9%
C#CCOCCOCCOCCNc1nc(N2CCN(C(=O)CCCCCCCCCCNC(=O)[C@H](CO)n3cc(CCCSC)nn3)CC2)nc(N2CCN(C(=O)CCCCCCCCCCNC(=O)[C@H](CCCCN)n3cc(CCO)nn3)CC2)n1	-19.9%	?	-23.5%	-8.4%	?
CN(C)S(=O)(=O)c1ccc2c(c1)/C(=C/c1cc3c([nH]1)CCCC3)C(=O)N2	31.6µM*	12.4%	2.6%	?	15.6%
CCC(CO)Oc1cc(NCc2ccccc2)c2ncn(C(C)C)c2c1 (stereo not drawn)	?	2.4%	3.3%	-10.1%	7.1%
CCCc1[nH]c2ccc(C(=O)OC)cc2c1CCC	-26.9%	28.2µM*	-20.5%	-8.6%	15.6%
O=C(c1ccc2c(c1)N(Cc1ccc(Cl)cc1)C(=O)c1ccccc1S2=O)N1CCOCC1 (stereo not drawn)	-5.6%	/	/	/	/
Cc1ccc2sc(NNC(=O)c3cc(=O)c4ccccc4o3)nc2c1C	31.6µM*	12.1%	-16.1%	-13.2%	-8.3%

Screens deposited in PubChem by National Center for Advancing Translational Sciences (NCATS).
